# Results from PubChem BioAssay (NCATS).
# Records with an inconclusive call do not appear. Entries that show only a call come without a potency. The source made the active and inactive calls. Unless noted, the call rests on the fitted dose curve; in most records, active means well fitted curve in the direction sought with a large enough effect; inconclusive means small, poorly fitted or top-dose-only effect, or another doubt; inactive means no such curve, though single readings can be large; an effect the other way counts as inactive or inconclusive.
# What was measured:
# [1] = Cytotoxicity counterscreen for NFkB agonists and antagonists (AID 624476);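 further: cells exposed to compound for 48 hours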; further: potency means the concentration at half of the fitted maximal effect
# [2] = qHTS Assay for Identification of Small Molecule Agonists for NFkB Signaling Pathway. (AID 624478)
# Procedure, shortened: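 NFkB-bla ME-180 cells carry a beta-lactamase reporter. They received compound plus TNF alpha at 10 pM final (its EC50) for 5 h at 37 C. Reporter activity was read as 460/530 nm emission ratio after 2 h LiveBLAzer substrate loading.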
# [3] = qHTS Assay for Identification of Small Molecule Antagonists for NFkB Signaling Pathway. (AID 624479; calls by dose curve;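 further: pathway stimulated with TNF alpha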; further: potency means the concentration at half of the fitted maximal effect)
# [4] = Cell Proliferation Assay against the TMD8 Cell Line (AID 651645); conditions: TMD8 DLBCL cell line proliferation/viability; at 46.1 µM (top of the series) unless noted;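 further: cells exposed to compound for 48 h before reading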
# Procedure, shortened: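 Viability by CellTiter-Glo after 48 h compound exposure of 500 log-phase TMD8 cells per well (RPMI, 5% FBS). Percent activity scaled between DMSO (100%) and 9.2 uM final bortezomib (0%).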
# [5] = Cell Proliferation Assay against the HBL1 Cell Line (AID 651646); conditions: HBL1 DLBCL cells; at 46.1 µM (top of the series) unless noted;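 further: cells exposed to compound for 48 h before reading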
# Procedure, shortened: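 500 log-phase HBL1 cells per well in phenol red-free RPMI with 5% FBS were treated with compounds for 48 h at 37 °C, 5% CO2. Viability was read by CellTiter-Glo luminescence, normalized to DMSO (100%) and 9.2 uM bortezomib final (0%).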
# [6] = Cell Proliferation Assay against the TMD8 Cell Line (Caspase readout at 16 hrs) (AID 651712); further: potency means the concentration at half of the fitted maximal effect
# Procedure, shortened: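 TMD8 cells (500/well) in phenol-red-free RPMI with glutamine, 5% FBS, were exposed to compounds for 16 h at 37 °C. Caspase 3/7 activation was read by Caspase-Glo luminescence; percent activity normalised to DMSO (0%) and 9.2 uM bortezomib final (100%).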
# [7] = Cell Proliferation Assay against the TMD8 Cell Line (Caspase readout at 8 hrs) (AID 651713)
# Procedure, shortened: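 TMD8 cells in RPMI plus 5% FBS were treated with compound for 8 h at 37C. Caspase 3/7 activation was read by Caspase-Glo luminescence. Percent activity was scaled from DMSO (0%) to 9.2 uM bortezomib final (100%).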
SMILES,Potency [1],outcome [2],Potency [3],viability (% of control) [4],"viability, percent of control [5]",Potency [6],Potency [7]
COc1ccccc1[C@H](c1cccc2ccccc12)[C@@](C)(C#N)C(=O)N1CCC(c2cccc(C(F)(F)F)c2)CC1,inactive,inactive,inactive,83.6%,95.2%,inactive,inactive
NC(=O)c1ccc(-c2nc(-c3ccc4c(c3)OCO4)c(-c3ccccn3)[nH]2)cc1,inactive,inactive,inactive,92.5%,121%,inactive,inactive
O=C1CCCC2=C1C(c1[nH]ncc1Cl)N=C(Nc1nc3ccccc3o1)N2 (configuration not stated),inactive,inactive,inactive,75.7%,71.6%,inactive,inactive
CN(C(=O)c1ccc(F)cc1C(F)(F)F)C1CCN(c2nnc(-c3ccnn3C)c3ccccc23)CC1,inactive,inactive,inactive,70.8%,65.3%,,inactive
CC1(C)SCCN(S(=O)(=O)c2ccc(OCC#CCO)cc2)[C@@H]1C(=O)NO,inactive,inactive,inactive,84.4%,97.2%,inactive,inactive
CS(=O)(=O)c1cccc(CNc2nc(Nc3ccc4c(c3)CCC(=O)N4)ncc2C(F)(F)F)c1,inactive,inactive,inactive,,120%,inactive,inactive
CC(C)(N)C(=O)N[C@H](COCc1ccccc1)C(=O)N1CCC2(CC1)CN(S(C)(=O)=O)c1ccccc12,inactive,inactive,inactive,48.1%,69.2%,inactive,inactive
COc1cc2c(cc1OC)CN(CCc1ccc(NC(=O)c3cccc4c(=O)c5cccc(OC)c5[nH]c34)cc1)CC2,inactive,inactive,inactive,56%,0.316%,inactive,inactive
C[C@H](NC(=O)Cc1cc(F)cc(F)c1)C(=O)N[C@@H]1C(=O)N(C)c2ccccc2-c2ccccc21,inactive,inactive,inactive,86.6%,87.3%,inactive,inactive
CC(C)c1onc(-c2c(Cl)cccc2Cl)c1COc1ccc(/C=C/c2cccc(C(=O)O)c2)c(Cl)c1,11.8 µM (active),inactive,21.1 µM (active),89.6%,75.2%,,inactive
COc1nc(-c2ccc3c(c2)OCO3)n(-c2ccc(NC(=O)CSc3ccccc3)cc2)n1,inactive,inactive,inactive,60.1%,68.5%,,inactive
COc1ccc(-c2oc3cc(OC)ccc3c2C(=O)c2ccc(C#N)cc2)cc1,inactive,inactive,inactive,52.2%,76%,inactive,inactive
CCc1ccc(CCOc2ccc(CC3SC(=O)NC3=O)cc2)nc1 (configuration not stated),inactive,inactive,16.8 µM (active),79.6%,77.7%,,inactive
CCCS(=O)(=O)Nc1ccc(F)c(C(=O)c2c[nH]c3ncc(-c4ccc(Cl)cc4)cc23)c1F,20.9 µM (active),inactive,16.8 µM (active),41.4%,4.32%,,inactive
Cc1ccnc(NS(=O)(=O)c2ccc(NC(=O)Nc3ccc(S(=O)(=O)Nc4nccc(C)n4)cc3)cc2)n1,inactive,inactive,16.8 µM (active),48.6%,,23.5 µM (active),inactive
COc1cccc2cc(-c3nc(C4CCC(C(=O)O)CC4)n4ncnc(N)c34)[nH]c12 (configuration not stated),inactive,inactive,inactive,,58.5%,,
CCN(CC)CCCC(C)Nc1nc(C)cc(Nc2ccc3nc(C)cc(N)c3c2)n1 (configuration not stated),inactive,inactive,inactive,65.5%,67.9%,inactive,inactive
O=c1ncn2nc(Sc3ccc(F)cc3F)ccc2c1-c1c(Cl)cccc1Cl,inactive,inactive,inactive,,62.3%,,inactive
O=S(=O)(N=Cc1c(O)ccc2ccccc12)c1cccs1,inactive,inactive,inactive,,72.6%,,inactive
CCN(c1ccccc1)c1cc(NC)[n+](C)c(C)n1,inactive,inactive,inactive,,87.8%,inactive,inactive
CN(C)c1ccc(C2Nc3ccc4ccccc4c3C3=C2C(=O)CC(C)(C)C3)cc1Br (configuration not stated),inactive,inactive,,64.8%,69.1%,inactive,inactive
CCOc1cc(N2CCC(O)CC2)ccc1Nc1ncc2c(n1)N(C)c1ccccc1C(=O)N2C,inactive,inactive,,2.87%,29%,20.9 µM (active),
Cc1cnc(Nc2ccc(OCCN3CCCC3)cc2)nc1Nc1cccc(S(=O)(=O)NC(C)(C)C)c1,inactive,inactive,inactive,,65.3%,inactive,inactive
